Measured values published in the supplement of paper PMC6805474.

How the values were obtained:
[1] = tested on: Schistosoma mansoni schistosomula (LE); experiment: XTT viability relative to DMSO control; higher = more viable (less active); conditions: 72 h; 10 µM
Method: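 XTT/PMS was then added for a further 24 h (72 h total) and A450 was read. % viability = (sample - heat-killed control)/(DMSO control - heat-killed control) x 100, from duplicate wells in two independent experiments.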

[2] = tested on: Schistosoma mansoni schistosomula (NMRI); experiment: phenotypic severity score (0-4); higher = more antischistosomal effect, active = 2 or more; conditions: 10 µM
[3] = tested on: Schistosoma mansoni schistosomula (Liberian); experiment: drug effect (1 - score/DMSO control score) (fraction); higher = more antischistosomal effect, active = 0.5 or more; extreme values may be limits of the assay; conditions: 10 µM
How it was run: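 A plate was valid only if its 0.1% DMSO wells averaged a score of at least 2. Those wells ran beside duplicate wells in which 50 Liberian-strain Schistosoma mansoni schistosomula each, transformed mechanically from cercariae and pre-incubated at least 12 h, met 10 µM compound in Medium 199 with 5% FCS at 37 °C, 5% CO2. Scoring was visual at 10× at 24, 48 and 72 h, from 3 (normal) to 0 (dead) in quarter-point steps. Drug effect was derived from the mean test-well score against the mean DMSO-well score, with negatives set to zero.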
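Throughout, for phenotypic severity score (0-4): visual microscopic scoring of shape, motility and density changes versus 0.5% DMSO solvent controls, one point per descriptor, degeneracy or death scored 4, mean of duplicate wells.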

Structure (SMILES)	XTT viability [1] [%]	phenotypic severity score ([2]; 24 h)	phenotypic severity score ([2]; 48 h)	phenotypic severity score ([2]; 72 h)	drug effect ([3]; 24 h)	drug effect ([3]; 48 h)	drug effect ([3]; 72 h)
Cc1cc(C)cc(COc2ccc3c(C)c(CCC(=O)O)c(=O)oc3c2C)c1	79.3	1 (inactive)	1 (inactive)	0 (inactive)	0.136 (inactive)	0.2 (inactive)	0.127 (inactive)
Cc1cc(C)nc(-n2nc(C)cc2Nc2ccccc2)n1	55.6	2 (active)	1 (inactive)	4 (active)	0.0526 (inactive)	0.278 (inactive)	0.25 (inactive)
Cc1nc2ccccn2c1C(=O)NCc1ccc(Cl)cc1	81	0 (inactive)	0 (inactive)	0 (inactive)	0.1 (inactive)	0.189 (inactive)	0.333 (inactive)
Cc1nn2c(=O)c3c([nH]c2c1-c1ccc(Cl)cc1)CCCC3	101	0 (inactive)	0 (inactive)	0 (inactive)	0.136 (inactive)	0.2 (inactive)	0.127 (inactive)
COc1ccc(Oc2ccc([C@@H](C)N(C)c3ncc4c(N)nc(N)nc4n3)cc2)cc1	4.74	4 (active)	4 (active)	4 (active)	0.526 (active)	0.5 (active)	0.5 (active)
CNC(=O)C1Cc2c([nH]c3cc(Cl)ccc23)C2(CCN(CCc3ccccc3)CC2)N1 (stereo unspecified)	13.4	0 (inactive)	0 (inactive)	0 (inactive)	0.1 (inactive)	0.514 (active)	0.394 (inactive)
CS(=O)(=O)N1CCC(CCn2nc(Cc3cccc4ccccc34)c3c(N)ncnc32)CC1	90.7	0 (inactive)	0 (inactive)	0 (inactive)	0.273 (inactive)	0.45 (inactive)	0.509 (active)
COC(=O)C1=C(C)NC(C)=C(C(=O)OC(C)C)C1c1cccc2nonc12 (stereo unspecified)	63.2	2 (active)	0 (inactive)	0 (inactive)	0.15 (inactive)	0.189 (inactive)	0.111 (inactive)
O=C(NCc1nnc2n1CCCCC2)c1ccc(-c2ccc(F)cc2)o1	97.1	1 (inactive)	0 (inactive)	0 (inactive)	0.136 (inactive)	0.15 (inactive)	0.182 (inactive)
CCc1c(C)nc(-n2nc(C)cc2NC(=O)c2ccccc2SC)[nH]c1=O	-1.13	0 (inactive)	1 (inactive)	3 (active)	0.273 (inactive)	0.95 (active)	1 (active)
CS(=O)(=O)c1ccccc1C(=O)N(Cc1ccccc1)c1ccccc1	106	0 (inactive)	1 (inactive)	0 (inactive)	0.182 (inactive)	0.4 (inactive)	0.4 (inactive)
CC(C)(C)n1nc(Cc2ccc(F)c(Cl)c2)c2c(N)ncnc21	98.7	0 (inactive)	0 (inactive)	0 (inactive)	0.0811 (inactive)	0.167 (inactive)	0.188 (inactive)
CCS(=O)(=O)N(Cc1ccco1)Cc1cc2ccc(C)cc2nc1O	55.5	0 (inactive)	1 (inactive)	0 (inactive)	0.2 (inactive)	0.333 (inactive)	0.5 (active)
O=C(Nc1ccc2c(c1)B(O)OC2)c1ccccc1C(F)(F)F	71.1	0 (inactive)	0 (inactive)	0 (inactive)	0.1 (inactive)	0.0556 (inactive)	0.167 (inactive)
CC1CC1C(=O)NC1CCN(CC2(c3ccccc3)CCCCC2)CC1 (stereo unspecified)	82.4	1 (inactive)	0 (inactive)	0 (inactive)	< 0 (inactive)	0.0811 (inactive)	0.222 (inactive)
Cc1cnc(CCNC(=O)c2cc(-c3ccc(Cl)cc3)cs2)[nH]1	79.7	1 (inactive)	1 (inactive)	0 (inactive)	0.136 (inactive)	0.45 (inactive)	0.509 (active)
CCc1ccc(S(=O)(=O)Nc2cc(CN3CCN(CCC(C)C)CC3)ccc2C)cc1	85.8	1 (inactive)	2 (active)	4 (active)	0.25 (inactive)	0.444 (inactive)	0.5 (active)
CCCCCCCCCCCCCCCCOP(=O)([O-])OCC[N+](C)(C)C	127	0 (inactive)	0 (inactive)	0 (inactive)	0.05 (inactive)	0.243 (inactive)	0.273 (inactive)
CC(C)(C)c1cc(C(=O)Nc2cccnc2)cc(C(=O)Nc2cccnc2)c1	79.8	0 (inactive)	0 (inactive)	0 (inactive)	< 0 (inactive)	0.0811 (inactive)	0.0556 (inactive)

Structure (SMILES)	XTT viability [1] [%]	phenotypic severity score ([2]; 24 h)	phenotypic severity score ([2]; 48 h)	phenotypic severity score ([2]; 72 h)	drug effect ([3]; 24 h)	drug effect ([3]; 48 h)	drug effect ([3]; 72 h)
FC(F)(F)c1cccc(-c2nc3c(NCc4ccncc4)nccc3[nH]2)c1	90.7	0 (inactive)	0 (inactive)	0 (inactive)	0.15 (inactive)	0.0811 (inactive)	0.152 (inactive)
Cn1ccnc1CNCCS(=O)(=O)c1cccc(Nc2ccc(-c3cccc(F)c3)cn2)c1	114	0 (inactive)	0 (inactive)	0 (inactive)	0.1 (inactive)	0.0556 (inactive)	0.125 (inactive)
Cc1ccc2nc(Cl)c(CNCc3cccs3)cc2c1	83.2	0 (inactive)	0 (inactive)	0 (inactive)	0.182 (inactive)	0.2 (inactive)	0.0727 (inactive)
FC(F)(F)c1nnc2ccc(Cl)nn12	84	1 (inactive)	0 (inactive)	0 (inactive)	0.2 (inactive)	0.189 (inactive)	0.333 (inactive)
CC1=Nc2ccc(Cl)cc2C(O)(c2ccc(C)cc2)N1CCN1CCCCC1 (stereo unspecified)	-4.23	0 (inactive)	0 (inactive)	0 (inactive)	< 0 (inactive)	0.188 (inactive)	0.375 (inactive)
O=C(Nc1nc(-c2ccccn2)cs1)c1cncn1-c1ccccc1	68.7	0 (inactive)	0 (inactive)	0 (inactive)	0.0909 (inactive)	0.15 (inactive)	0.236 (inactive)
OCc1ccc(-c2cncc(Nc3cccc(Cl)c3)c2)cc1	99.5	0 (inactive)	0 (inactive)	0 (inactive)	0.1 (inactive)	0.0811 (inactive)	0.152 (inactive)
Cc1cc(C)c2cc(C(=O)NC3CCCCCCC3)[nH]c2c1	124	0 (inactive)	1 (inactive)	0 (inactive)	0.316 (inactive)	0.333 (inactive)	0.438 (inactive)
Nc1nc(N)c2c3c(sc2n1)CN(Cc1ccccc1)CC3	131	0 (inactive)	0 (inactive)	0 (inactive)	0.15 (inactive)	0.278 (inactive)	0.438 (inactive)
O=C(Nc1nnc(S)s1)c1cc(Br)ccc1Cl	91.7	0 (inactive)	0 (inactive)	0 (inactive)	0.05 (inactive)	0.027 (inactive)	0.0909 (inactive)
Nc1ncnc2c1ncn2[C@@H]1O[C@H](COS(=O)(=O)NC(=O)c2ccccc2O)[C@@H](O)[C@H]1O	113	0 (inactive)	0 (inactive)	0 (inactive)	0.1 (inactive)	0.111 (inactive)	0.125 (inactive)
O=S(=O)(c1ccc(Cl)cc1)N1CCN(C(=S)NCc2ccco2)CC1	75.2	1 (inactive)	0 (inactive)	0 (inactive)	0.05 (inactive)	0.0811 (inactive)	0.111 (inactive)
Clc1ccc(CCNc2cc(-c3ccccc3)nc3ncnn23)cc1	83.9	0 (inactive)	1 (inactive)	0 (inactive)	0.136 (inactive)	0.2 (inactive)	0.127 (inactive)
c1ccc(Oc2ccc(-c3cc(C4CCOCC4)[nH]n3)cc2)cc1	98.4	0 (inactive)	0 (inactive)	0 (inactive)	0.182 (inactive)	0.35 (inactive)	0.127 (inactive)
CN1CCCC1CCO[C@](C)(c1ccccc1)c1ccc(Cl)cc1 (stereo partly specified)	46.6	2 (active)	4 (active)	4 (active)	0.9 (active)	1 (active)	1 (active)
CN1CCN(c2cc(-c3ccc(F)cc3)nc(-c3ccncc3)n2)CC1	63	0 (inactive)	0 (inactive)	0 (inactive)	0.182 (inactive)	0.35 (inactive)	0.345 (inactive)
Cc1ccc(C(=O)Nc2ccc(S(=O)(=O)O)c3cc(S(=O)(=O)O)cc(S(=O)(=O)O)c23)cc1NC(=O)c1cccc(NC(=O)Nc2cccc(C(=O)Nc3cc(C(=O)Nc4ccc(S(=O)(=O)O)c5cc(S(=O)(=O)O)cc(S(=O)(=O)O)c45)ccc3C)c2)c1	94.8	0 (inactive)	0 (inactive)	0 (inactive)	0.15 (inactive)	0.297 (inactive)	0.389 (inactive)
NCCCC(N)(C(=O)O)C(F)F (stereo unspecified)	87.1	0 (inactive)	0 (inactive)	0 (inactive)	0.15 (inactive)	0.135 (inactive)	0.222 (inactive)
O=C(c1[nH]nc2c1CCCC2)N1CCN(Cc2ccc3c(c2)OCO3)CC1	89.6	0 (inactive)	0 (inactive)	0 (inactive)	0.0909 (inactive)	0.25 (inactive)	0.236 (inactive)
